Results filed as inconclusive are left out. Active and inactive are the calls of the source. Unless noted, calls follow the shape of the dose curve; as a rule, active = well fitted curve in the direction sought with a large enough effect in the repeat runs; inconclusive = weak or mixed curves; inactive = no such curve, though single readings can be large; an effect the other way counts as inactive or inconclusive.
Experiments:
[1] = qHTS assay for small molecule agonists of the p53 signaling pathway (AID 651631; calls by dose curve; also: nearly all actives have a fitted effect of over 15% in size)
Procedure, shortened: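 We treat p53RE-bla HCT-116 cells with compounds for 16 h at 37 °C, add LiveBLAzer B/G FRET substrate for 2 h at room temperature, and measure fluorescence intensity.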

[2] = qHTS assay for small molecule agonists of the p53 signaling pathway - cell viability (AID 651633; calls by dose curve;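 also: p53RE-bla HCT reporter cells with a stable beta-lactamase p53 reporter; series mostly up to about 83 µM; nearly all actives have a fitted effect of over 30% in size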)
Procedure, shortened: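 p53RE-bla cells, seeded at 4,000 per well and rested 5 h at 37 C/5% CO2, received compounds in DMSO for 16 h at 37 C. CellTiter-Glo was then added, and luminescence was read after 30 min at room temperature to gauge cytotoxicity.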

[3] = qHTS assay for small molecules that induce genotoxicity in human embryonic kidney cells expressing luciferase-tagged ATAD5 - cell viability (AID 651634; calls by dose curve; also: nearly all actives have a fitted effect of over 25% in size)
Procedure, shortened: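 HEK293T cells expressing luciferase-tagged ATAD5 were exposed to compound or DMSO for 15.5 hr at 37C, 5% CO2. Viability was then read as live-cell protease activity by CellTiter-Fluor fluorescence after 30 min at 37C.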

[4] = qHTS assay for small molecule disruptors of the mitochondrial membrane potential (AID 720635); also: potency is read from the fitted curve at half-maximal effect
Procedure, shortened: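 HepG2 cells (2,000/well) attached overnight at 37C, then took compound for 1 hr at 37C, 5% CO2. Mito-MPS dye was added for 30 min; fluorescence was read at 490/535 nm (monomers) and 540/590 nm (aggregates).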

[5] = qHTS assay to test for compound auto fluorescence at 590 nm (red) in HepG2 cells (AID 720674)
Procedure, shortened: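 Rose Bengal sodium served as the red fluorophore standard. HepG2 monolayers (overnight attachment, MEM with 10% FBS) were exposed to test compounds for 1 hr at 37 C and read at Ex 540/Em 590 nm.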

[6] = qHTS assay to test for compound auto fluorescence at 535 nm (green) in HepG2 cells (AID 720675)
[7] = qHTS assay to test for compound auto fluorescence at 460 nm (blue) in HEK293 cells (AID 720678)
Procedure, shortened: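 Blue read-out at excitation 405 nm and emission 460 nm follows overnight compound exposure of HEK293 cells at 37C in 5% CO2. Activity is given as auto fluorescence equivalency to triamterene.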

[8] = qHTS assay to test for compound auto fluorescence at 590 nm (red) in HEK293 cells (AID 720679)
Procedure, shortened: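 Red channel, Ex/Em 540/590nm; signal expressed as equivalency to Rose Bengal sodium. HEK293, 2,000 cells/well, 10% dialyzed FBS; 23 nL compound pinned after 4-5 hr attachment; overnight 37C/5% CO2 before reading.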

[9] = qHTS assay to test for compound auto fluorescence at 535 nm (green) in HEK293 cells (AID 720680)
[10] = qHTS assay to test for compound auto fluorescence at 460 nm (blue) in HEK293 cell free culture (AID 720681)
Procedure, shortened: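 Test compounds were pinned into cell-free culture medium (DMEM with 10% FBS) and fluorescence was read directly at Ex/Em 405/460 nm. Signals were expressed as fluorescence equivalents of triamterene, with DMSO vehicle as control.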

[11] = qHTS assay to test for compound auto fluorescence at 535 nm (green) in HEK293 cell free culture (AID 720682)
Procedure, shortened: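 Green-channel intensity (Ex/Em 485/535 nm) was recorded from compound-treated wells containing only DMEM with 10% FBS. Fluorescein provided the equivalency standard.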

[12] = qHTS assay to test for compound auto fluorescence at 590 nm (red) in HEK293 cell free culture (AID 720683)
Procedure, shortened: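 Tox21 10K library compounds were pinned into cell-free DMEM with 10% FBS and fluorescence was read at excitation 540 nm. Activity is expressed as Rose Bengal sodium equivalency.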

[13] = qHTS assay to test for compound auto fluorescence at 590 nm (red) in HepG2 cell free culture (AID 720684)
Procedure, shortened: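 Red fluorescence (540 nm excitation, 590 nm emission) was measured after compound transfer into cell-free MEM supplemented with 10% FBS. Values are equivalencies against Rose Bengal sodium.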

[14] = qHTS assay to test for compound auto fluorescence at 460 nm (blue) in HepG2 cell free culture (AID 720685)
Procedure, shortened: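 Compound (23 nL) or DMSO pinned into cell-free MEM with 10% FBS; blue fluorescence read at 405/460 nm excitation/emission, expressed as auto-fluorescence equivalency to triamterene.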

[15] = qHTS assay to test for compound auto fluorescence at 535 nm (green) in HepG2 cell free culture (AID 720686)
[16] = qHTS assay to test for compound auto fluorescence at 460 nm (blue) in HepG2 cells (AID 720687)
Procedure, shortened: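 Cells (2,000/well in MEM with 10% FBS) attached overnight at 37 C, then were exposed to compound or DMSO for 1 hr at 37 C, 5% CO2. Fluorescence read at Ex/Em 405/460 nm, expressed as triamterene-equivalent signal.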

[17] = qHTS assay for small molecules that induce genotoxicity in human embryonic kidney cells expressing luciferase-tagged ATAD5 (AID 651632); also: nearly all actives have a fitted effect of over 15% in size; also: potency is read from the fitted curve at half-maximal effect
Procedure, shortened: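 HEK293T cells carrying a luciferase reporter tagged to ATAD5 were exposed to compound or DMSO vehicle for 16 hr at 37C, 5% CO2. Amplite was added, and after 30 min at room temperature luciferase activity was read as a marker of ATAD5 induction.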

[18] = target: Glucocorticoid receptor (Homo sapiens) (UniProt P04150); assay: qHTS assay to identify small molecule agonists of the glucocorticoid receptor (GR) signaling pathway (AID 720691; active = well fitted activation curve with a large enough effect in the signal ratio in the repeat runs, not every such curve was filed as active; the % refers to the signal ratio)
Procedure, shortened: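 GR-bla HeLa cells (beta-lactamase reporter under glucocorticoid response element) were plated 4 h at 37 C/5% CO2, given compounds in DMSO, and incubated 18 h at 37 C. LiveBLAzer B/G FRET substrate was added for 2 h at room temperature, then fluorescence intensity read.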

[19] = target: Glucocorticoid receptor (Homo sapiens) (UniProt P04150); assay: qHTS assay to identify small molecule antagonists of the glucocorticoid receptor (GR) signaling pathway (AID 720692; active = well fitted inhibition curve with a large enough effect in the signal ratio in the repeat runs, not every such curve was filed as active; the % refers to the signal ratio; also: potency is read from the fitted curve at half-maximal effect)
Procedure, shortened: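 GR-bla HeLa cells (beta-lactamase reporter under glucocorticoid response element) were pre-plated 4 h at 37 C, treated with compounds plus 5 nM dexamethasone (final) for 18 h, then read by LiveBLAzer B/G FRET fluorescence after 2 h.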

[20] = qHTS assay for small molecule disruptors of the mitochondrial membrane potential - cell viability (AID 720634; calls by dose curve;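 also: human HepG2 liver cancer cells; series mostly up to about 83 µM; nearly all actives have a fitted effect of over 20% in size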)
Procedure, shortened: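 HepG2 cells seeded overnight at 37 C, then exposed to compound or DMSO for 1 hr at 37 C, 5% CO2. m-MPI dye added, then CellTiter-Glo for 30 min at room temperature; viability read as ATP luminescence.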
% is scaled to controls: 0 for no effect and ±100 for the full control effect.

Sequence of Glucocorticoid receptor (Homo sapiens) (P04150 whole entry, looked up): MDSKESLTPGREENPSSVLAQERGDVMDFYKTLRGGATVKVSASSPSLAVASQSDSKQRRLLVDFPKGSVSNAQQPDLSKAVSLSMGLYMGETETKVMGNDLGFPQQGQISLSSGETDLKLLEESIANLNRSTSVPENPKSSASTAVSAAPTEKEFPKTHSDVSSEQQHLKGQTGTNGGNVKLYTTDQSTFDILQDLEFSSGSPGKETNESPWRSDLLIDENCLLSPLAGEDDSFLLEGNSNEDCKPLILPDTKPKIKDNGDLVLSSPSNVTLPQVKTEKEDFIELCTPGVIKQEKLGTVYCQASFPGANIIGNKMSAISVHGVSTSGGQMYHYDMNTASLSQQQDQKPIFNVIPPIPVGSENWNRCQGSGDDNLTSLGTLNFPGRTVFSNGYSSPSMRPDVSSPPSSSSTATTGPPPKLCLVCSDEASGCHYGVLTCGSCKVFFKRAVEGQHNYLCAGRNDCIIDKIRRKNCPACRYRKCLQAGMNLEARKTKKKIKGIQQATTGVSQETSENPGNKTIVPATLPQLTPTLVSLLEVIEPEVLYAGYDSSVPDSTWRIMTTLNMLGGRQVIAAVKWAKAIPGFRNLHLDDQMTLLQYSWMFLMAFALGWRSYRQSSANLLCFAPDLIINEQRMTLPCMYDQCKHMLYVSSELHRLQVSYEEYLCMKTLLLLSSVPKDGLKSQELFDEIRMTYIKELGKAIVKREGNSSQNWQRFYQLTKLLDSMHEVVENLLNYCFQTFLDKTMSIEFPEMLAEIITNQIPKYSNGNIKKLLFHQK

C(=C\c1ccccc1)/CN1CCN(C(c2ccccc2)c2ccccc2)CC1
inactive: Potency [1] | Potency [2] | Potency [3] | Potency [4] | fluorescence, relative to Rose Bengal [5] -0.246% [at 18.6 µM] | fluorescence, % of fluorescein control [6] 0.0028% [at 18.6 µM] | fluorescence, % of triamterene [7] 0.048% [at 18.6 µM] | fluorescence, % of fluorescent control [8] 0.417% [at 18.6 µM] | fluorescence, % of fluorescein [9] 0.011% [at 18.6 µM] | fluorescence, % of fluorescent control [10] 0.0548% [at 18.6 µM] | activity change [11] -0.0228% [at 18.6 µM] | fluorescence, % of fluorescent control [12] -0.0283% [at 18.6 µM] | fluorescence, % of Rose Bengal [13] -0.312% [at 18.6 µM] | fluorescence, % of fluorescent control [14] 0.108% [at 18.6 µM] | fluorescence, % of fluorescein control [15] 0.012% [at 18.6 µM] | fluorescence, % of fluorescent control [16] 0.0775% [at 18.6 µM]

O=C(CCCCCCCCC#CI)Oc1ccccc1
inactive: Potency [1] | Potency [17] | Potency [2] | outcome [5] | outcome [6] | Potency [7] | outcome [8] | outcome [9] | Potency [10] | outcome [11] | outcome [12] | outcome [13] | Potency [14] | Potency [16] | Potency [18] | Potency [19]

O=C(CS)OCCOC(=O)CS
active: Potency [17] 30.6 µM
inactive: Potency [2] | Potency [3] | Potency [20] | outcome [5] | outcome [6] | Potency [7] | outcome [8] | outcome [9] | Potency [10] | outcome [11] | outcome [12] | outcome [13] | Potency [14] | outcome [15] | Potency [16]

C[C@]12CCC(=O)C=C1C=C[C@@H]1[C@@H]2CC[C@@]2(C)[C@H]1CC[C@@]21CCC(=O)O1
inactive: Potency [1] | Potency [17] | Potency [3] | Potency [4] | outcome [5] | outcome [6] | Potency [7] | outcome [8] | outcome [9] | Potency [10] | outcome [11] | outcome [12] | outcome [13] | Potency [14] | outcome [15] | Potency [16] | Potency [18]
active: Potency [19] 10.7 µM

CCC(Cc1ccccc1)(C(=O)c1ccc(N2CCOCC2)cc1)N(C)C (configuration not stated)
inactive: Potency [1] | Potency [17] | Potency [3] | outcome [5] | outcome [6] | Potency [7] | outcome [8] | outcome [9] | Potency [10] | outcome [11] | outcome [12] | outcome [13] | Potency [14] | outcome [15]
active: Potency [4] 30.6 µM

O=C(CCC1CCN(Cc2ccccc2)CC1)c1ccc2c(c1)NCCCC2
inactive: Potency [17] | Potency [2] | Potency [3] | Potency [20] | outcome [5] | outcome [6] | Potency [7] | outcome [8] | outcome [9] | Potency [10] | outcome [11] | outcome [12] | outcome [13] | Potency [14] | outcome [15]

C=CCOC(=O)/C=C\C(=O)OCC=C
inactive: Potency [17] | Potency [2] | Potency [3] | Potency [20] | Potency [4] | outcome [5] | outcome [6] | Potency [7] | Potency [10] | outcome [11] | outcome [12] | outcome [13] | Potency [14] | outcome [15] | Potency [16] | Potency [18]

Source: PubChem BioAssay (Tox21)
